# Measurements published in PubChem BioAssay AID1671192 (National Center for Advancing Translational Sciences (NCATS), 2021).
# Results filed as inconclusive are left out. Active and inactive are the calls of the source. The call rests on the fitted dose curve; in most records, active means well fitted curve in the direction sought with a large enough effect; inconclusive means small, poorly fitted or top-dose-only effect, or another doubt; inactive means no such curve, though single readings can be large or run the other way.
# Molecular target: Polyunsaturated fatty acid lipoxygenase ALOX15 (Homo sapiens) (UniProt P16050)
# Assay: Counterscreen qHTS for inhibitors of human arachidonate 12S-lipoxygenase (ALOX12): ALOX15 Assay
# Conditions: purified ALOX15 enzyme activity; series mostly up to 110 µM
# Summary of the method: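 Purified human ALOX15 (15hLO-1) at 40 nM in 25 mM HEPES, 0.01% Triton X-100, pH 7.5, preincubated with compound 15 min at RT. Then 50 uM arachidonic acid for 30 min; hydroperoxide detected by Fe-xylenol orange as the 573/405 nm absorbance ratio.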
# Sequence of Polyunsaturated fatty acid lipoxygenase ALOX15 (Homo sapiens) (P16050 whole entry, looked up): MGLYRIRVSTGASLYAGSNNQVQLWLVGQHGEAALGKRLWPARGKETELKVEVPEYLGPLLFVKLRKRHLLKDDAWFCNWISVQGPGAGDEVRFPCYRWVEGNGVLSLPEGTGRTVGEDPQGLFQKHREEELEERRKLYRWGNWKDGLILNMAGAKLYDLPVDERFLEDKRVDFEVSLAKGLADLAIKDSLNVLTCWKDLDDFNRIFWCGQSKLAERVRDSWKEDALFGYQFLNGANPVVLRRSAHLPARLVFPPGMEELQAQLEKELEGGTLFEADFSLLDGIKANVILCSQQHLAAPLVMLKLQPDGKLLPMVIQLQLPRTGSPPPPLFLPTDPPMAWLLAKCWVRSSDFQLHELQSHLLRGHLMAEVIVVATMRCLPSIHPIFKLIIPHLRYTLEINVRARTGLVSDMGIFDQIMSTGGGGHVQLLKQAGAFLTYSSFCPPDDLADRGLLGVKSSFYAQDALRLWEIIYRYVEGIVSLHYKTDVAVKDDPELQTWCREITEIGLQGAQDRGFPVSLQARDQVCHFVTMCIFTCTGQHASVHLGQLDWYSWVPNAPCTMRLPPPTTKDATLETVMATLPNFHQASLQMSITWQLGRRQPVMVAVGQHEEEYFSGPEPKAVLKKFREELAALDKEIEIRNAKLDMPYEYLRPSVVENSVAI
row,Compound,outcome
1,O=C(O)CCCC(=O)N1Cc2ccccc2CC2(CCCCN2CCc2ccccc2)C1 (stereo not drawn),inactive
2,CCN(CC)CC(C)NC (stereo not drawn),inactive
3,CC(C)(C)OC(=O)N1CC(Nc2cccc(Oc3ccccc3)c2)C1,inactive
4,Cn1ncc2c(C(=O)NCCc3ccc(Cl)cc3)cc(-c3ccc([S+](C)(=O)[O-])cc3)nc21,inactive
5,COc1ccc(N2CC3CCC(C2)N3CC(C)C)cc1,inactive
6,CCOc1cccc(CN2CCCC23Cc2ccccc2CNC3=O)c1 (stereo not drawn),inactive
7,Fc1ccc(OC2CN(Cc3cccc4ccccc34)C2)cc1F,inactive
8,O=C1NCc2ccccc2CC12CCN(Cc1cccc(C(F)(F)F)c1)C2 (stereo not drawn),inactive
9,O=C1NCc2ccccc2CC12CCN(CCCc1ccccc1)CC2,inactive
10,CC(=O)NCCC(=O)N1Cc2ccccc2CC2(CCCN2CC2CCNCC2)C1 (stereo not drawn),inactive
11,CCC(=O)N1Cc2ccccc2CC2(CCN(CCc3ccc(C)cc3)CC2)C1,inactive
12,CNCc1ccc(N2CCCC2)cc1,inactive
13,CSc1ccc(-c2ccc(C=O)cc2)cc1,inactive
14,O=Cc1ccccc1-c1ccc(O)cc1,inactive
15,Cc1noc(C)c1C(=O)N1Cc2ccccc2CC2(CCCN(CC3CCNC3)C2)C1 (stereo not drawn),inactive
16,COc1ccc(CC(=O)N2Cc3ccccc3CC23CCCN(C(=O)CCCN)C3)cc1 (stereo not drawn),inactive
17,O=C(c1cc(C2CC2)nc2c1c(C1CCCN1)nn2-c1ccccc1)N1CCC(F)CC1 (stereo not drawn),inactive
18,Cc1ccc(-c2cccc(CN)c2)c(C)c1,inactive
19,O=C1NCc2ccccc2CC12CCN(Cc1ccc(Cl)cc1)CC2,inactive

row,Compound,outcome
1,O=C1NC(=NC2CCCC2)C2(CCCN([S+](=O)([O-])c3cccc(C(F)(F)F)c3)C2)N1c1cc(F)cc(F)c1 (stereo not drawn),inactive
2,CCN1CCC(c2nc3ccc(F)cc3c(=O)[nH]2)CC1,inactive
3,O=C1NCc2ccccc2CC12CCCN2Cc1ccsc1 (stereo not drawn),inactive
4,O=C(N1CCOCC1)N1CCCC1c1nnc2n1CCNC2 (stereo not drawn),inactive
5,COc1ccc(CCNc2ncnc3c2CN(C2CCCNC2)C(=O)CN3C)cc1 (stereo not drawn),inactive
6,CCc1ccc(CN2CCC3(Cc4ccccc4CNC3=O)C2)s1 (stereo not drawn),inactive
7,CC(=O)Nc1ccc(CN2CCC(c3nc4ccc(C)cc4c(=O)[nH]3)CC2)cc1,inactive
8,O=Cc1cccc(-c2cncc(C(=O)O)c2)c1,inactive
9,FC(F)(F)c1ccc(N2C3CCC2CN(Cc2cccs2)C3)cc1,inactive
10,Cc1ccc(CN2CCC3(CC2)Cc2ccccc2CNC3=O)cc1C,inactive
11,CC(C)CNC(=O)c1cc(C2CC2)nc2onc(C3CCCNC3)c12 (stereo not drawn),inactive
12,CN1CCC(C(=O)N2Cc3ccccc3CC3(CCCN(CC4CCNCC4)C3)C2)CC1 (stereo not drawn),inactive
13,Fc1ccc(OC2CN(CC3CC3)C2)cc1F,inactive
14,CNCc1cccn1C,inactive
15,O=C1Nc2ccccc2CC12CN(CC1CCCC1)C2,inactive
16,CNC(C)c1cccc(OC)c1 (stereo not drawn),inactive
17,Cc1cc(C(=O)N2CCOCC2)c2c(C3CCNCC3)noc2n1,inactive
18,NCc1ccccc1-c1cc(C(F)(F)F)ccc1Cl,inactive
19,O=C(c1ccc(C(F)(F)F)cc1)N1CCc2nc(C3CC3)nc(-c3ccc(Cl)cc3)c2C1,inactive
